In the library only some 3.8% were active in any assay of this set; here they are far more common.
PrP UTR inh – inhibition of PrP 5' UTR reporter expression. cell-based PrP 5' UTR mRNA reporter, plate reader. inhibition, % (concentration not given with the values). actives 0.35% (n = 340,000). AID 488862, 2010; in the data active means inhibition above about 52%; further: 0 = median of the neutral control wells
GDH-TPI counter-1 – GDH-TPI coupling enzyme inhibitors, primary screen, artefact control for M. tuberculosis FBA inhibitor project, biochemical, absorbance, full deck; GDH-TPI coupled enzyme counterscreen, NADH absorbance; inhibition, % at 4.8 µM; actives 1.2% (n = 360,000); AID 588335, 2011; in the data active means inhibition above about 30%;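 further: 0% = DMSO wells and 100% = wells lacking the enzyme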
Mtb FBA inh – Mtb FBA enzyme inhibitors, primary screen, biochemical, fluorescence, strain H37Rv. Fructose-bisphosphate aldolase (Mycobacterium tuberculosis (strain ATCC 25618 / H37Rv)), …. purified M. tuberculosis FBA, fluorescence read-out. inhibition, % at 1 µM. actives 2.3% (n = 360,000). AID 588726, 2011;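 further: 0% = vehicle and 100% = reference inhibitor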
Target sequence (P9WQA3 whole entry, looked up): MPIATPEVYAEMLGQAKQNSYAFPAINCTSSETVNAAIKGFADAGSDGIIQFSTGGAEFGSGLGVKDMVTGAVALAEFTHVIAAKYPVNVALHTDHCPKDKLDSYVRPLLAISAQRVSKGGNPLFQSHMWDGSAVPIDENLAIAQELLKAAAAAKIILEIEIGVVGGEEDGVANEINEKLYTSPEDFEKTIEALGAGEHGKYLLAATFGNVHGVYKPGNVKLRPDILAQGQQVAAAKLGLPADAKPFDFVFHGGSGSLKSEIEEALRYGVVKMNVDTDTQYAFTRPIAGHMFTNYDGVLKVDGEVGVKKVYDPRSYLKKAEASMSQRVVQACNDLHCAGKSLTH
Mtb hypoxia inh – PubChem AID 1159583; M. tuberculosis hypoxia-regulated fluorescent reporter, fluorescence; fluorescence inhibition, % (concentration not given with the values); actives 0.1% (n = 300,000); in the data active means fluorescence inhibition mostly above about 23%, no sharp cut-off; inactive means mostly below about 17%
PrPC TRFRET – inhibitors of human cell surface prion protein PrPC, primary screen, cell-based, TR-FRET. Major prion protein (Homo sapiens), P04156. TR-FRET read-out. inhibition, % at 13.8 µM. actives 0.43% (n = 370,000). AID 720596, 2013; in the data active means inhibition above about 24%; further: 0% = median of the test wells and 100% = reference compound wells
Y pestis TopoI – Yersinia pestis topoisomerase I inhibitors, primary screen, biochemical, cleavage product accumulation, plate reader, single point. Y. pestis Topo-I cleavage product accumulation. activity, % at 10 µM. actives 0.064% (n = 360,000); in the data active means activity above about 50%, passing the limit was not always enough
Mtb FBA confirm – M. tuberculosis aldolase blockers, biochemical, fluorescence, strain H37Rv, confirmation. shares compounds with Mtb FBA inh. purified M. tuberculosis FBA, fluorescence read-out. inhibition, % at 1 µM. actives 78% (n = 5,600);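 further: 0% = vehicle wells and 100% = reference inhibitor wells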
GDH-TPI counter-2 – GDH-TPI coupling enzyme inhibitors, artefact control for M. tuberculosis FBA inhibitor project, biochemical, fluorescence, high throughput | inhibition, % at 1 µM | actives 81% (n = 5,600) | shares compounds with Mtb FBA inh | GDH-TPI coupled enzyme counterscreen; in the data active means inhibition above about 10%
GDH-TPI dose – GDH-TPI coupling enzyme inhibitors, dose response, artefact control for M. tuberculosis FBA inhibitor project, biochemical, fluorescence, IC50. actives 79% (n = 170). AID 652145, 2013. GDH-TPI coupled enzyme assay, artifact counterscreen. IC50, µM. shares compounds with Mtb FBA inh; call rule not given here
* hit, by the source's call; u = inconclusive; x = no result shown; + = active, no number. Unless noted, no stated cut-off is given here; in the data, active means inhibition above about 27%; inactive means the rest.

SMILES	PrP UTR inh	GDH-TPI counter-1	Mtb FBA inh	Mtb hypoxia inh	PrPC TRFRET	Y pestis TopoI	Mtb FBA confirm	GDH-TPI counter-2	others
CCO[C@@H]1c2c(ccc3ccc(=O)oc23)OC(C)(C)[C@H]1O	-17	17	56*	6	4	3	21	8	GDH-TPI dose=2.9*
CCOc1ccc2[nH]c3c(N4CCc5ccccc5C4)ncnc3c2c1	x	10	32*	x	17	-2	+	+
CC(C)CC(NC(=O)c1nc[nH]c1C(=O)N1CCc2ccccc2C1)C(=O)OC(C)(C)C (stereo unspecified)	x	x	x	3	x	x	x	x
Cc1oc2c(O)c(O)ccc2c(=O)c1-c1ccc(Cl)cc1	-12	15	-2	1	3	1	x	x
CCCC(NC(=O)Cc1c(C)c2c(cc(C)c3c(C)coc32)oc1=O)C(=O)O (stereo unspecified)	-26	1	55*	11	3	-3	-24	-17
OCCCCc1nccc2c1[nH]c1ccccc12	-1	7	69*	12	4	-4	+	186*
COc1ccc(C(=O)/C=C/c2cccc(OCc3ccccc3)c2)cc1CSCC(=O)O	-25	17	1	16	0	39	x	x
O=C1CSc2ccccc2N1	18	-5	2	-2	12	-6	x	x
O=C(NCCO)c1cccc(-c2cccc3nncn23)c1	x	7	75*	x	2	8	72*	42*
Cc1oc2c(CN3CCCC3)c(O)ccc2c(=O)c1-c1ccc(Br)cc1	-3	7	89*	14	2	2	+	+
N#CCCn1cc(C=NNC(N)=S)c(-c2ccc(-c3ccccc3)cc2)n1	x	x	x	-6	x	x	x	x
CCc1cc(=O)oc2c(C)c(OC(C)C(=O)NCCCn3ccnc3)ccc12 (stereo unspecified)	-8	3	66*	7	-4	-2	77*	68*
Cc1ccc(-n2c(O)c(C=NN3CCCCC3c3cccnc3)c(=O)[nH]c2=S)cc1 (stereo unspecified)	x	x	x	10	x	x	x	x
COc1ccc(S(=O)(=O)Nc2cccc3c2OC(CN(C)Cc2ccccc2)C(C)CN(C(C)CO)C3=O)cc1 (stereo unspecified)	x	x	x	10	x	x	x	x
O=[N+]([O-])c1ccc(N2CCOCC2)c2cccnc12	5	4	2	12	-20	10	x	x
COCCNC(=S)Nc1ccc2nc(N3CCOCC3)cc(C)c2c1	-16	8	51*	-4	-2	-3	0	-3
Cc1cc(N2CCN(C)CC2)nc2ccc(NC(=O)CCC(=O)N3CCN(c4ccc([N+](=O)[O-])cc4)CC3)cc12	-18	8	-5	1	-21	-2	x	x
CCC1(c2ccc(F)cc2)NC(=O)N(CC(=O)N2CC(=O)Nc3ccccc32)C1=O (stereo unspecified)	3	6	29*	10	-8	6	163*	116*
C=C(C)C1CC=C(C)C(=NNC(=S)Nc2ccc(C)cc2)C1 (stereo unspecified)	x	x	x	2	x	x	x	x
CC1(C)OC2C(CO)OC(n3cnc4c(N)ncnc43)C2O1 (stereo unspecified)	x	x	x	7	x	x	x	x
Cc1coc2cc3oc(=O)c(CCC(=O)NC4CC4)c(C)c3cc12	-18	15	21	x	7	7	x	x
CCN(CC)S(=O)(=O)c1cccc(C(=O)NN=C2CC(=O)CC(C)(C)C2)c1	x	x	x	4	x	x	x	x
CCc1cc(=O)oc2cc(C)cc(OC(C)C(=O)NC3CCN(Cc4ccccc4)CC3)c12 (stereo unspecified)	-2	1	51*	1	-1	14	14	0	GDH-TPI dose=3*
CCCC1Cc2nc(N3CCCCC3)c(C#N)cc2CO1 (stereo unspecified)	-35	-1	15	0	x	29	x	x
COc1ccc(/C=C2\Oc3cc(OCC(=O)N4CC(O)C[C@H]4C(=O)O)ccc3C2=O)c(OC)c1OC (stereo partly specified)	-18	25	-1	x	-51	-4	x	x
SMILES	PrP UTR inh	GDH-TPI counter-1	Mtb FBA inh	Mtb hypoxia inh	PrPC TRFRET	Y pestis TopoI	Mtb FBA confirm	GDH-TPI counter-2	others
COC(=O)c1[nH]c2ccccc2c1Sc1ccccc1	-19	13	77*	7	24	2	95*	73*
CC(=NNC(=O)CSCc1ccc(Cl)cc1)c1ccc2c(c1)OCCO2	x	x	x	7	x	x	x	x
O=C(c1cc(-c2cccs2)nc2ccccc12)N1CCN(S(=O)(=O)c2cccc(F)c2)CC1	0	15	38*	3	-2	0	123*	92*
Cc1nc2ccc(N)cc2c(=O)n1Cc1ccc(Cl)cc1	-8	10	41*	x	6	4	40*	33*
COc1ccc(-c2cc(C(=O)NCC3CCCO3)c3cc(C(C)C)ccc3n2)cc1 (stereo unspecified)	-17	24	67*	7	2	4	10	-3	GDH-TPI dose=1.6*
CCN(CC)c1ccc2ccc(=O)oc2c1	-7	6	53*	10	-14	3	74*	67*
CCCCn1c(N)c(N(CCOC)C(=O)COC(=O)c2ccccc2OCC)c(=O)[nH]c1=O	-4	-1	-1	7	2	6	x	x
CCCc1cc(=O)[nH]c(SCC(=O)Nc2sc3c(c2C#N)CCC(C)C3)n1 (stereo unspecified)	-7	4	37*	12	0	6	99*	73*
CCN(C(=O)C1CC1)C1CCS(=O)(=O)C1 (stereo unspecified)	2	-6	35*	2	0	8	121*	106*
COc1ccccc1-c1oc2ccccc2c1-c1ccc2cc[nH]c2c1	-19	-2	20	4	5	-5	x	x
CCOC1OC(C(=O)N2CCN(C)CC2)=CC(c2coc3ccccc3c2=O)C1CCCO (stereo unspecified)	x	x	x	6	x	x	x	x
O=C(c1cc(-c2ccncc2)nc2ccccc12)N1CCCC(C(F)(F)F)C1 (stereo unspecified)	x	7	0	x	2	2	x	x
O=C(Nc1ccc2nn(-c3ccccc3)nc2c1)c1ccc(Br)o1	-37	23	8	-6	-2	0	x	x
COc1cc2c(cc1O)C[C@H]1c3c(cc(O)c(OC)c3-2)CCN1C	-8	4	47*	x	-13	-5	32*	23*
O=C(CNc1cccc(C(F)(F)F)c1)NN=Cc1cn(-c2ccccc2)nc1-c1ccccc1	x	x	x	4	x	x	x	x
N#C/C(=C\c1ccncc1)c1nc2ccccc2o1	x	6	10	3	1	-7	x	x
Cc1ccccc1CC1(CO)CCCN(C(=O)CCCN2CCCCC2=O)C1 (stereo unspecified)	10	3	29*	2	-5	u	24	23*
CCN(CC)CC(=O)Nc1ccc(-c2nc3cc(NC(=O)CN(CC)CC)ccc3o2)cc1	-11	16	88*	x	-7	-4	+	150*
Cc1cc(C)cc(NC(=O)COc2ccc3c(C)c(Cc4ccccc4)c(=O)oc3c2)c1	x	x	x	1	x	x	x	x
Nc1nc2n(n1)C(c1cccs1)CC(c1ccc(Br)cc1)N2 (stereo unspecified)	-29	8	48*	-9	-3	4	16	9	GDH-TPI dose=7.8*
Cn1c2ccccc2c(=O)c2cc(C#Cc3cccc(N)c3)ccc21	-45	15	8	-2	x	9	x	x
O=C1NC(=O)/C(=C/c2cccc(O)c2)N1	-23	7	-2	x	-12	0	x	x
c1ccc2oc(-c3ccc4nc[nH]c4c3)nc2c1	-130	9	60*	x	-1	-6	+	169*
